Assay results reported in PubChem BioAssay (EPA / NIEHS).
More than one record can exist for a structure, and the calls need not agree. The source made the active and inactive calls. How the source made its calls: active means hit-call score of the fitted dose curve at least 0.9, where 1 is the maximum; inactive means score below 0.9.

Target: X-box-binding protein 1 (Homo sapiens) (UniProt P17861)
Assay: ATG_Xbp1_CIS: Attagene CIS-FACTORIAL HepG2 Assay for human X-box Binding Protein 1 (XBP1) (AID 2282972)
Conditions: HepG2 XBP1 cis-element reporter, Attagene multiplex; actives raise or lower the signal
Description: ATG_CIS is a cell-based, multiplexed-readout assay that uses HepG2, a human liver cell line, with measurements taken at 24 hours after chemical dosing in a 24-well plate.ATG_Xbp1_CIS is one of 52 assay component(s) measured or calculated from the ATG_CIS assay. It is designed to make measurements of mRNA induction, a form of inducible reporter, as detected with fluorescence intensity signals by Reverse transcription polymerase chain reaction (RT-PCR) and Capillary electrophoresis technology.Data from the assay component ATG_Xbp1_CIS was analyzed into 1 assay endpoint. This assay endpoint, ATG_Xbp1_CIS, was analyzed with bidirectional fitting relative to DMSO as the negative control and baseline of activity. Using a type of inducible reporter, measures of mRNA for gain or loss-of-signal activity can be used to understand the reporter gene at the transcription factor-level as they relate to the gene XBP1. Furthermore, this assay endpoint can be referred to as a primary readout, because this assay has produced multiple assay endpoints where this one serves a reporter gene function. To generalize the intended target to other relatable targets, this assay endpoint is annotated to the dna binding intended target family, where the subfamily is basic leucine zipper.
Human liver HepG2 cells are transiently transfected with multiple reporter transcription units (MRTUs) in 6-well plates using FuGene 6 reagent (Roche; 3 ml FuGene/1 mg DNA). The MRTU constructs are regulated by a cis-regulating element (promoter). […] A major difference between the CIS and TRANS system is that in CIS activities of endogenous TFs are measured, whereas the TRANS assay evaluates changes in activities of exogenous, chimeric NR-Gal4 proteins. […] At the end of 24 hour incubation, total RNA was isolated using TriZol reagent (Invitrogen). The isolated RNA is then reverse-transcribed using oligo(dT) primer and Mo-MLV reverse transcriptase (Invitrogen) with DNAse I (Ambion) treatment for 30 min. The one-tenth of the produced cDNA was amplified by PCR using Taq DNA polymerase (Invitrogen) and two reporter sequence-specific primers. The PCR products were fluorescently labeled by primer extension with 6-arboxyfluorescein (6-FAM) 5'-labeled reporter sequence-specific primer (2 min at 95 C, 20 s at 68 C and 10 min at 72 C) and these products were digested with 5U of HpaI (New England Biolabs) for 2h at 37 C. The fragments were purified using Qiaquick PCR columns (Qiagen), analyzed on an ABI 3130xL genetic analyzer (Applied Biosystems) with peak positions identified by using a set of X-rhodamine (ROX)-labeled MapMarker1000 molecular weight standards (BioVentures). The raw capillary electrophoresis data was processed using Attagraph software (Attagene).

Sequence of X-box-binding protein 1 (Homo sapiens) (P17861 whole entry, looked up): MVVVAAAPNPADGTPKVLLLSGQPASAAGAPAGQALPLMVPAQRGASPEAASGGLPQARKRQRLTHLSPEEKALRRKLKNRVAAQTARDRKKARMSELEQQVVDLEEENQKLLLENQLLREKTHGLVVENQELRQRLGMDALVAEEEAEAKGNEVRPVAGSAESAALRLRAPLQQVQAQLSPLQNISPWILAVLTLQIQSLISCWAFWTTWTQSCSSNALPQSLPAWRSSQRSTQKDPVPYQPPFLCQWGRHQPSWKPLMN

| SMILES | outcome | AC50 |
| --- | --- | --- |
| Cc1ccc(C(C)C)cc1 | inactive | – |
| CC(C)(C)c1csc(-c2cc3cc(OCc4ccccc4CC(=O)O)ccc3o2)n1 | – | 50.2 µM (active) |
| Cc1occc1C(=O)Nc1ccc(C(=O)N2CCC(F)(F)/C(=C\C(=O)N3CCC(N4CCCCC4)CC3)c3ccccc32)cc1 | – | 51.2 µM (active) |
| CC[C@H](NC(=O)c1cc(F)ccc1NS(=O)(=O)c1cccc2cccnc12)c1ccccc1 | inactive | – |
| Cc1cc2c(cc1C(F)(F)F)N(C(=O)Nc1ccc(Oc3cccnc3C)nc1)CC2 | inactive | – |
| CN1C(=O)N(c2ccccc2Br)Cc2cnc(Nc3ccc4c(c3)OCC(CO)O4)nc21 (stereo not given) | – | 9.79 µM (active) |
| C[C@]12CC[C@@H]3c4ccc(O)cc4CC[C@H]3[C@@H]1CCC2=O | inactive | – |
| CC(C)(C)c1cc(/C=C2\SC(N)=NC2=O)cc(C(C)(C)C)c1O | – | 20.8 µM (active) |
| CCCCCCCCCCCO | inactive | – |
| CN(C)C(=O)C1(N2CCCCC2)CCN(CC[C@@]2(c3ccc(Cl)c(Cl)c3)CN(C(=O)c3ccccc3)CCO2)CC1 | inactive | – |
| OCCO | inactive | – |
| CC/C(=C(/CC)c1ccc(O)cc1)c1ccc(O)cc1 | inactive | 14.4 µM (active) [middle of 4 runs] |
| Cc1cn([C@H]2C[C@H](N=[N+]=[N-])[C@@H](CO)O2)c(=O)[nH]c1=O | inactive | – |
| Cc1oc2c(NC(=O)c3c(Cl)cccc3Cl)cccc2c1C(C)(C)O | inactive | – |
| CCCCCCCCOC(=O)c1cc(O)c(O)c(O)c1 | inactive | – |
| c1ccc(C[n+]2cccc3ccccc32)cc1 | inactive | – |
| CCCCCCCCOc1ccc(C(=O)c2ccccc2)c(O)c1 | inactive | – |
| C[C@]12CC[C@@H]3c4ccc(O)cc4CC[C@H]3[C@@H]1CC[C@H]2O | inactive | – |
| CN1C(=O)CC[C@H]1c1cccnc1 | inactive | – |

| SMILES | outcome | AC50 |
| --- | --- | --- |
| CCO[Si](CCCNC(N)=O)(OCC)OCC | inactive | – |
| CCN(Cc1cccc(S(=O)(=O)O)c1)c1ccc(C(=C2C=CC(=[N+](CC)Cc3cccc(S(=O)(=O)O)c3)C=C2)c2ccccc2S(=O)(=O)[O-])cc1 | inactive | – |
| O=CCCCC=O | inactive | – |
| O=C1CCC(C2CCCCC2)CC1 | inactive | – |
| O=C(O)Cn1c(=O)n(Cc2ccc(Br)cc2F)c(=O)c2ccc(Cl)cc21 | inactive | – |
| O=C(O)c1ccccc1C(=O)OCc1ccccc1 | inactive | – |
| Clc1ccccc1C(c1ccccc1)(c1ccccc1)n1ccnc1 | – | 11.1 µM (active) |
| NC(=O)c1nc(-c2cccc(-c3cc(F)ccc3OCC(F)(F)C(F)(F)F)c2)n[nH]1 | – | 44.6 µM (active) |
| CCCCOC(=O)c1ccc(O)cc1 | inactive | 107 µM (active) |
| O=c1c(-c2ccc(O)cc2)coc2cc(O)cc(O)c12 | inactive | – |
| Cc1ncc(CO)c(CO)c1O | inactive | – |
| CCCCCCCCCCCCO | inactive | – |
| Clc1cc(Cl)c2c(c1)N=C1CCCCCN1C2 | inactive | – |
| CC[C@@H]1C[C@H](N(Cc2cc(C(F)(F)F)cc(C(F)(F)F)c2)C(C)=O)c2cc(C(F)(F)F)ccc2N1C(=O)OC(C)C | inactive | – |
| CCCOC(=O)c1cc(O)c(O)c(O)c1 | inactive | – |
| O=C(O)Cc1cc(I)c(Oc2ccc(O)c(I)c2)c(I)c1 | inactive | – |
| Cc1cccc2ccccc12 | inactive | – |
| O=C(O)c1ccccc1-n1cc(C(=O)O)c(=O)c2cc(Nc3c(F)cc(F)cc3Cl)c(Cl)cc21 | inactive | – |
| O=C1c2ccccc2C(=O)N1CCc1noc(-c2ccc(CN3CCCCCC3)s2)n1 | inactive | – |
